For 40 molecules, Potency results are on record in PubChem BioAssay (Tox21).

Where “and” joins values, the source holds several entries; their conditions need not be identical. Identical values can stand only once. Inconclusive results are not listed. Entries that show only a call come without a potency. Where a structure was tested more than once in an assay, its records may differ in their call. Calls of active or inactive are those of the source. Calls follow the shape of the dose curve; as a rule, active = well fitted activation curve with a large enough effect in the repeat runs; inconclusive = weak or mixed curves; inactive = flat fitted curve, though single readings scatter.
Potency is read from the fitted curve at half-maximal effect.

The experiment is described as follows: A CellTox Green Cytotoxicity Assay to monitor cytotoxicity in HepG2 cells - 16 hour (AID 1224876). Also: nearly all actives have a fitted effect of over 45% in size. Particulars: CellTox Green fluorescence; series mostly up to 76.8 µM. An excerpt: National Center for Advancing Translational Sciences [NCATS]
NIH Chemical Genomics Center [NCGC]
U.S. Environmental Protection Agency [EPA]
National Institutes of Environmental Health Sciences [NIEHS]
National Toxicology Program [NTP]
Cell-based models are critical for drug discovery. Determining the natural cytotoxic effects resulting from test compounds is an essential research activity. A CellTox Green Cytotoxicity Assay to monitor cytotoxicity in real time of continues cell culture during 40 hours of the compound treatment was used to screen Tox21 10K library compounds in HepG2 cells. CellTox Green Cytotoxicity Assay is a nonlytic, homogeneous, biofluorescent method to measure cytotoxicity in cell culture after experimental manipulation. The assay system uses a proprietary asymmetric cyanine dye that is excluded from viable cells but preferentially stains the dead cell's DNA. […] Viable cells produce no appreciable increases in fluorescence. Therefore, the fluorescence signal produced by the binding interaction with dead cell DNA is proportional to cytotoxicity.
The mixture of HepG2 cell suspension and reagents were dispensed at 600cells/6 ul/well in 1536-well tissue culture treated black solid bottom plates using a Multidrop dispenser. After the assay plates were incubated at a 37 C/5% CO2 incubator for 5 hours, 23 nL of compounds dissolved in DMSO, positive and negative controls was transferred to the assay plate by a pintool work station. The plates were incubated at 37 C for 40 hours. The fluorescence intensity were measured at 0h, 8h, 16h, 24h, 32h and 40h time points using ViewLux plate reader during compound treatment.
With `O=C(Nc1cccc(Cl)c1)OCC#CCCl`, the Potency entry was “inactive”. The value for `NC(=O)NS(=O)(=O)c1ccc(N)cc1` was “inactive”. The value for `NC(=O)C1(N2CCCCC2)CCN(CCCN2c3ccccc3CCc3ccc(Cl)cc32)CC1` was 26.8 µM (active); that for `CCCCC(CC)CN=C(N)NC(N)=NCCCCCCN=C(N)NC(N)=NCC(CC)CCCC` (stereo not given) was 8.49 µM (active); that for `N=C1C=CC(=C(c2ccc(N)cc2)c2ccc(N)cc2)C=C1` was “inactive”.

As for `Cn1cc(C(=O)[C@@H]2CCc3nc[nH]c3C2)c2ccccc21`, the Potency result was “inactive”. On to `Cc1cccc2c1cc1ccc3cccc4ccc2c1c34`, for which the Potency result was “inactive”. For `ON=C1CCCC1` the value was “inactive”; for `Cc1ccc(O)c2ncccc12`, “inactive”; for `O=C1c2ccccc2Cc2ccccc21`, “inactive”. In the case of `Cc1cc(O)c(C(C)(C)C)cc1C(C)(C)C`, the Potency was 21.9 µM (active). For `CC(C)OC(=O)c1cc2c(OCC(O)CNC(C)(C)C)cccc2[nH]1` (stereo not given), the Potency entry is “inactive”.

Turning to `CCC1OCC(COc2ccc(Oc3ccccc3)cc2)O1` (stereo not given), the Potency result is “inactive”. The value for `Cc1[nH]nc2c1N=C(c1ccccc1Cl)c1cc([N+](=O)[O-])ccc1N2` was “inactive”. Regarding `Fc1ccc([C@@H]2CCNC[C@H]2COc2ccc3c(c2)OCO3)cc1`, the Potency is 23.9 µM (active). For `Nc1ccc2c3c(cccc13)-c1ccccc1-2` the value was 39.3 µM (active); for `O=[N+]([O-])c1cc(Cl)c(Cl)c(Cl)c1Cl`, “inactive”; for `C=C(C)C(=O)OCC[N+](C)(C)C`, “inactive”. `NC(=NCCCCCCN=C(N)/N=C(\N)Nc1ccc(Cl)cc1)/N=C(\N)Nc1ccc(Cl)cc1`: the Potency was 19.8 µM (active) [middle of 4 runs]. The value for `CCCCCCCC/C=C/CCCCCCCC1=NCCN1CCO` was 21.9 µM (active); that for `Nc1c(Cl)cc(Cl)cc1Cl` was “inactive”; that for `O=[N+]([O-])c1cc([N+](=O)[O-])c2ccc(S(=O)(=O)O)cc2c1O` was “inactive”. As to `CCCCCCCCCCCC[N+](C)(C)CCCCCCCCCCCC`, the Potency is 9.77 µM (active). In the case of `CCOC(=O)/C=C(C)/C=C/C=C(C)/C=C/c1c(C)cc(OC)c(C)c1C`, the Potency entry is “inactive”. The value for `Cc1cc(C2CCCCC2)n(O)c(=O)c1` was “inactive”; that for `N#CC1(c2ccc(F)cc2)CCC(=O)CC1` was “inactive”; that for `O=C(Nc1cccc([N+](=O)[O-])c1)c1cc2ccccc2cc1O` was “inactive”. The value for `OC1(c2ccc(Cl)c(C(F)(F)F)c2)CCN(CCCC(c2ccc(F)cc2)c2ccc(F)cc2)CC1` was 10.7 µM (active).

As to `CC(=O)S[C@@H]1CC2=CC(=O)CC[C@]2(C)[C@H]2CC[C@@]3(C)[C@@H](CC[C@@]34CCC(=O)O4)[C@H]12`, the Potency result was “inactive”. For `Cc1c(C)c2c(c(C)c1O)CCC(C)(COc1ccc(CC3SC(=O)NC3=O)cc1)O2` (stereo not given) the value was “inactive”; for `CC[C@@]1(O)C(=O)OCc2c1cc1n(c2=O)Cc2c-1nc1ccccc1c2/C=N/OC(C)(C)C`, 3.38 µM (active). For `CCCCCCCCOc1ccccc1C(=O)Nc1ccc(C(=O)OCC[N+](C)(CC)CC)cc1`, the Potency was 23.9 µM (active).

As to `CN(C/C=C/C#CC(C)(C)C)Cc1cccc2ccccc12`, the Potency result was “inactive”. In the case of `Cc1cccc(CN2CCN(C(c3ccccc3)c3ccc(Cl)cc3)CC2)c1` (stereo not given), the Potency result was “inactive”. For `CSc1ccc2c(c1)C(N1CCN(C)CC1)Cc1ccccc1S2` (stereo not given), the Potency was 26.8 µM (active).

Consider `Cc1onc(-c2ccccc2Cl)c1C(=O)N[C@@H]1C(=O)N2[C@@H]1SC(C)(C)[C@@H]2C(=O)O`, for which the Potency entry was “inactive”. For `Nc1c2ccccc2nc2ccccc12` the value was “inactive and 13.4 µM (active)”; for `CCCCCCCCCCCCCCCC(=O)OC[C@H](O)[C@H]1OC(=O)C(O)=C1O`, “inactive”; for `CSc1cnc(C)cn1`, 89.4 µM (active). The value for `N/C(=N\N=C\c1ccc(Cl)cc1)N/N=C/c1ccc(Cl)cc1` was 21.3 µM (active).
